Data published in PubChem BioAssay AID2813 (NMMLSC, 2010).
Several values for one entry are separate records, joined by “and”; a condition that tells them apart may be missing. Identical values can stand only once. Hit rate of the full screen: of about 1,300 compounds, about 20 (2%) were called active. Cut-off read from the data, not from the text of the source: active = inhibition above about 40%; inactive = the rest. These entries were drawn from the full list.

target: Integrin alpha-4 (Homo sapiens) (UniProt P13612); assay: retest of VLA-4 allosteric modulators, confirmation, cell-based, cherry-picked plates, U937, HUTS-21 LIBS antibody (AID 2813); details: U937 cells, HUTS-21 LIBS mAb binding, flow cytometry; at 6.7 µM; active compounds read high; LDV ligand present at threefold Kd;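 note: 0% = ligand without compound and 100% = no ligand background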
Sequence (P13612 whole entry, looked up): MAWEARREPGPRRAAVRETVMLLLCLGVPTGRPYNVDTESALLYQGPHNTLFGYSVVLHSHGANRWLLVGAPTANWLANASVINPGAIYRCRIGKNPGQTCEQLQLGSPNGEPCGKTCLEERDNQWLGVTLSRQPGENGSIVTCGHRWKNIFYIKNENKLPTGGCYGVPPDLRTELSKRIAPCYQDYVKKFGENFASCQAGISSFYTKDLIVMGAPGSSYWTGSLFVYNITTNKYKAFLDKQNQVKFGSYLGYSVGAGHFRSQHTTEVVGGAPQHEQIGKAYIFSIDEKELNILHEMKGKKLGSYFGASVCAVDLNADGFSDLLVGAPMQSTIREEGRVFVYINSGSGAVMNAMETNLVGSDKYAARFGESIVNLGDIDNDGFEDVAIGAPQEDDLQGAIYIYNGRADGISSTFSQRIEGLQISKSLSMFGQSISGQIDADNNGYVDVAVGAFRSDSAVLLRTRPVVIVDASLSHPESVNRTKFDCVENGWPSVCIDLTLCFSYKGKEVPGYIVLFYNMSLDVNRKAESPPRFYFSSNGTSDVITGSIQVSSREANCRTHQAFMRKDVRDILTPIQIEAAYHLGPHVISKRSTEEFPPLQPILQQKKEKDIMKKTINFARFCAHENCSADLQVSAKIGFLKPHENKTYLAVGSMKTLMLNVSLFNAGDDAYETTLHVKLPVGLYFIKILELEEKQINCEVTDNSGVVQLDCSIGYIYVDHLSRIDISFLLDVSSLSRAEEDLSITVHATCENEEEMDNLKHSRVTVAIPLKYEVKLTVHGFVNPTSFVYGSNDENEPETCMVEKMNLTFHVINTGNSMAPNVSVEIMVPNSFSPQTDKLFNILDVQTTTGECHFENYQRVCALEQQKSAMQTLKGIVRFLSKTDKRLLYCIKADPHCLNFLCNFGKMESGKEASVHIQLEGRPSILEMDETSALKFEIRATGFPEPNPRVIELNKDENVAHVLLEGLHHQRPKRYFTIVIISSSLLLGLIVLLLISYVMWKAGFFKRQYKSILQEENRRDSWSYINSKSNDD

inhibition, inactive:
COc1ccc(C(=O)N2CCC(C(=O)Nc3cccc(C)c3)CC2)cc1OC -6.72%
Cc1ccc(NC(=O)OCc2cncs2)cc1 11.7%
CC1(C)SC2C(NC(=O)COc3ccccc3)C(=O)N2C1C(=O)O (stereo not given) 4.42%
COC(=O)[C@]1(Cc2ccccc2)N[C@H](CN(C)S(=O)(=O)c2ccc(OC(F)(F)F)cc2)[C@@H]2C(=O)N(Cc3ccccc3)C(=O)[C@@H]21 -5.51%
CSc1nc(-c2ccco2)nn1C(=O)CCc1ccccc1 9.03%
Cc1cccc(NS(=O)(=O)c2ccc(C)c(C(N)=O)c2)c1 0.43%
CC1(C(=O)NCCc2c[nH]c3ccccc23)C=CC2(CCCCC2)N1C(=O)c1ccccc1 (stereo not given) 5.58%
CCCOc1ccc(N2C(=O)CC(N(CCc3ccc(S(N)(=O)=O)cc3)C(C)=O)C2=O)cc1 (stereo not given) -1.15%
CC(=O)NC12CC3CC(C1)CC(C(=O)N1CCN(S(=O)(=O)c4cccs4)CC1)(C3)C2 -0.75%
Cc1nn(CC(=O)Nc2ccc(C#N)cc2)c(C)c1[N+](=O)[O-] -11.4%
Nc1ccc(Cl)c(S(=O)(=O)Nc2ccccc2Cl)c1 -5.79%
O=C1Cc2cc(S(=O)(=O)Nc3cccc(F)c3)ccc2N1 -8.24%
CC(OC(=O)c1c(F)cccc1F)C(=O)NCCC1=CCCCC1 (stereo not given) 1.98%
O=C(Nc1cccc(S(=O)(=O)Nc2ccc(Cl)cc2)c1)c1ccc2c(c1)OCCO2 -8.53%
Cc1cc(C)n(CC(O)CN(c2ccccc2)S(=O)(=O)c2ccc3ccccc3c2)n1 (stereo not given) 11.9%
CC/C(O)=C1\C(=O)CC(C)(C)CC1=NCCc1nc2ccccc2[nH]1 -5.52%
CC(=O)c1cccc(NC(=O)C2CCN(C(=O)c3ccccc3Cl)CC2)c1 5.38%
COC(=O)c1c(NC(=O)c2c(Cl)cnn2C)sc(C)c1C -13.4%
CCn1c(SCC(=O)Nc2nc(C)cs2)nnc1C(C)NC(=O)c1ccccc1 (stereo not given) 0.62% and 0%
Cc1ccc(S(=O)(=O)N2[C@@H](c3ccc(Br)cc3)C(C(=O)O)=C[C@H]2CC2CCCC2)cc1 4.02%
Cc1cc(C)cc(C(=O)NCC(=O)OCC(=O)N2CCCCC2)c1 13.7%
Cc1ccnc(NC(=O)c2ccco2)n1 -3.54%
S=C(Nc1cccnc1)Nc1ccccn1 -4.45%
COc1cccc(-c2cccc(NC(=O)C3CCN(C4CCC4)CC3)c2)c1 3.49%
COc1cccc(N2CCN(C3CC(=O)N(c4ccc(Cl)cc4)C3=O)CC2)c1 (stereo not given) 3.08%
CCOC(=O)N1CCN(S(=O)(=O)c2ccc3c(c2)C(C)C(=O)N3)CC1 (stereo not given) 0.62%
CCOC(=O)C1CCCN(S(=O)(=O)c2ccc3c(c2)C(C)(C)C(=O)N3C)C1 (stereo not given) 0.62%
CC(=O)c1ccc(N2CCN(S(=O)(=O)c3ccc4c(c3)CC(=O)N4C)CC2)cc1 -9.51%
O=C(CN1CCC(NC(=O)Nc2ccccc2)CC1)Nc1cccc([N+](=O)[O-])c1 1.64%
Cc1cnc(NC(=O)C2CCCC2)s1 -4.15%
Cc1ccc(S(=O)(=O)N2[C@@H](c3cccc4ccccc34)C(C(=O)O)=C[C@H]2C(C)(C)C)cc1 1.98%
CCCN(CC1COc2ccccc2O1)C(=S)Nc1ccc(C)cc1 (stereo not given) -14.3%
COCCNC(=O)Cn1cc2c(n1)CCCCC2 3.34%
CC(C)(C)NC(=O)NC(=O)COC(=O)Cn1c(C(F)(F)F)nc2ccccc21 -13.5%
COc1ccccc1NC(=O)c1cc(Cl)nnc1Cl 0%
COC(=O)N/N=C/c1c[n+]([O-])c2ccccc2[n+]1[O-] 1.64%
COc1cccc(-c2sc3ccc(OC)cc3c2-c2ccc(OCCN3CCCCC3)cc2)c1 3.49%
CCc1ccc2c(c1)C1(NN=C(c3ccccc3)S1)C(=O)N2 (stereo not given) 2.06%
Cc1cc(C(=O)OCC(=O)Nc2ccc(F)c(F)c2)c(C)o1 0%
CCNC(=S)NNC(=O)Cc1ccccc1 -5.51%
CCOC(=O)C1(S(=O)(=O)c2ccccc2)CCN(Cc2ccccc2)CC1 1.76%
COCCOC(=O)C1=C(C)Nc2nc(C)nn2C1c1ccccc1 (stereo not given) 3.82%
CCCOc1ccccc1C1CC(=O)Nc2cc3c(cc21)OCO3 (stereo not given) 37.9%
Cc1cc(C(=O)OCC(=O)NCc2ccco2)c(C)n1-c1ccccc1 24.9%
CCc1nnc(NC(=O)[C@@H](NC(=O)c2cccc(C)c2)C(C)C)s1 3.73%
O=C(Nn1c(-c2ccccc2)nc2ccccc2c1=O)c1ccc([N+](=O)[O-])cc1 -13.4%
CC(C)N(Cc1ccccc1)C(=S)Nc1ccc(OC(F)F)cc1 -7.72%
Cc1cnc(NC(=O)CSc2nnc(C)s2)s1 -0.75%
CCOc1ccc(N(CC(=O)Nc2ccccc2F)S(=O)(=O)c2c(C)[nH]c(=O)[nH]c2=O)cc1 5.58%
COc1ccccc1C1CC(=O)n2c(nc(-c3ccccc3)c2-c2ccccc2)S1 (stereo not given) -0.36%
COc1ccc(-c2sc3ccccc3c2-c2ccc(OCCN3CCOCC3)cc2)cc1 7.43%
CCOC(=O)C1(S(=O)(=O)c2ccc(Cl)cc2)CCN(Cc2ccccc2)CC1 5.07%
CC(=O)c1ccc(NC(=O)Cn2c(=O)oc3ccccc32)cc1 2.42%
CCOC(=O)c1ccc(N2C(=O)CC(N3CC(C)OC(C)C3)C2=O)cc1 (stereo not given) 5.58% and 0%
Cc1cc(C)cc(OCC(=O)NCc2cc(C)nc3ccccc23)c1 -0.36%
NC(=O)Cn1c(=O)oc2ccccc21 -9.51%
Cc1c(CN2CCC(CO)(CCOc3ccccc3)CC2)[nH]c2ccc(Cl)cc12 22.3%
CCC(C)(C)NC(=O)c1cc([N+](=O)[O-])ccc1N1CCCCC1 -9.35%
O=C(CN1CCN(c2ncccn2)CC1)Nc1ccccc1C(F)(F)F 4.55%
Cc1ccccc1OCCC(=O)OCC(=O)NC(C)c1ccccc1 (stereo not given) 9.45%
CC(=O)N1CCc2cc(S(=O)(=O)Nc3ccccc3N3CCN(C)CC3)ccc21 1.98%
Cc1nn(Cc2ccc(Cl)c(Cl)c2)c(C)c1NC(=O)c1cc(C2CC2)on1 -4.2%
COc1ccc2sc(-c3ccccc3OC)c(-c3ccc(OCCN4CCCC4)cc3)c2c1 -4.83%
O=C(Cn1c(NCCO)nc2ccccc21)c1ccc(Cl)cc1Cl 8.37%
Cc1ccc(/C=C/C(=O)OCC(=O)NCc2ccc(Cl)cc2)o1 -0.23%
